Experimental data as given in PubChem BioAssay (NCATS).
Values joined by “and” are separate entries in the source; they are usually repeats but may differ in a detail not shown here. Equal entries are not always repeated. Inconclusive results are not listed. Active and inactive are the calls of the source. Calls follow the shape of the dose curve; as a rule, active = well fitted inhibition curve with a large enough effect; inconclusive = small, poorly fitted or top-dose-only effect; inactive = no such curve, though single readings can be large or run the other way.

Assay: Primary qHTS for inhibitors of nuclear receptor binding SET domain protein 2 (NSD2) in an RCH-ACV wild type WT cells (2C) (AID 1645877); also: nearly all actives have a fitted effect of over 70% in size
Settings: RCH-ACV (leukaemia line) NSD2 WT (2C) viability, CellTiter-Glo, 72 h; series mostly up to 44.9 µM; activity change, negative = cell killing: at the top concentration
% is scaled to controls: 0 for no effect and ±100 for the full control effect; potency is read from the fitted curve at half-maximal effect.

Compound | Potency | activity change, negative = cell killing | outcome
CCCC(Nc1nc(-c2ccc(NC(=O)NCC)c(OC)c2)ncc1C)c1cccnc1 (stereo not drawn) | 0.115 µM (active) |  | 
CN(C)Cc1ccc(-c2cnn3c(-c4cccc(NC(=O)c5cccc(C(F)(F)F)c5)c4)ccnc23)cc1 | 4.09 µM (active) |  | 
C=CC(=O)Nc1cccc(Nc2nc(Nc3ccc(NC4CN(CCF)C4)cc3OC)ncc2C(F)(F)F)c1 | 4.09 µM (active) and 6.61 µM (active) |  | 
N#Cc1cnc2c(Cl)cc(NCc3cn(CCN4CCCCCC4)nn3)cc2c1Nc1ccc(F)c(Cl)c1 | 11.5 µM (active) |  | 
CCOc1cc(C(C)(C)C)ccc1C1=N[C@@](C)(c2ccc(Cl)cc2)[C@@](C)(c2ccc(Cl)cc2)N1C(=O)N1CCN(CC(=O)N2CCOCC2)CC1 | 1.03 µM (active) |  | 
CC(C)(O)C(=O)N1CCN(c2ccc(C(F)(F)F)c(C3=C(c4c[nH]c5ccccc45)C(=O)NC3=O)c2)CC1 | 1.03 µM (active) |  | 
CCCCC1CCN(CCCN2C(=O)CCc3ccccc32)CC1 | 11.5 µM (active) |  | 
C[C@@H](NC(=O)C(=O)c1c[nH]c2ccc([N+](=O)[O-])cc12)c1ccccc1 |  | -20.9% (inactive) | 
O=C(Nc1cccnc1)c1cc(-c2ccnc(F)c2)ccc1OCc1ccccc1 |  |  | inactive
Cc1[nH]c(/C=C2\C(=O)Nc3ccc(F)cc32)c(C)c1C(=O)NCCN1CCCC1 | 11.5 µM (active) and 7.23 µM (active) |  | 
O=C(c1ccc(OC(F)F)c(C#Cc2ccccn2)c1)N1Cc2cccnc2C1 |  | -18.5% (inactive) | 
CCNC(=O)Nc1ccc(-c2nc3c(c(N4CCOCC4C)n2)CCN(C2COC2)C3)cc1 (stereo not drawn) | 0.459 µM (active) |  | 
COCCCNC(=O)c1ccc(Cn2c(=O)c3ccccc3n(Cc3ccc(C(C)C)cc3)c2=O)cc1 |  | -10.7% (inactive) | 
